{
  "source": "PubChem BioAssay AID720524",
  "about": "(National Center for Advancing Translational Sciences (NCATS), 2013)",
  "note": "Among all 1,400 compounds or so, about 1,000 (71%) were called active. Roughly 12% stayed inconclusive and do not appear here. Calls come from the whole dose curve; as a rule, active = well fitted inhibition curve with a large enough effect; inconclusive = small, poorly fitted or top-dose-only effect; inactive = no such curve, though single readings can be large or run the other way. So high a share suggests a set chosen from earlier hits. Not all results are given here. Potency is the fitted concentration of half-maximal effect.",
  "data": [
    {"assay": "Nrf2 qHTS screen for inhibitors: Nrf2 A549 ARE-Fluc Confirmation Assay for Hit Validation; note: nearly all actives have a fitted effect of over 65% in size", "details": "A549 ARE-firefly luciferase reporter, luminescence", "description": "Nrf2 is a transcription factor that maintains cellular redox homoestasis and protects cells from xenobiotics. Nrf2 binds to the antioxidant response element (ARE) to induce gene expression of a broad spectrum of genes that encode for antioxidants. […] Finding a small molecule that act as an inhibitor of Nrf2 function would represent a novel therapeutic target that could lead to improvement in survival of patients undergoing chemo- and/or radio- therapy.\nIn collaboration with the Biswal laboratory, a cell based, luminescence assay (BugLite) was developed to detect the Nrf2 activity using the A549 ARE_Fluc cells (AID 493153). This assay was coupled with a fluorescence based (CellTiter Fluor) cytotoxicity assay to identify and exclude toxic compounds. This coupled assay was used to evaluate selected compounds for hit validation. The data herein is the result of the BugLite assay where decrease in luminescence signal = inhibition of Nrf2 activation. Inhibition is the desired outcome for this assay.\nNIH Chemical Genomics Center [NCGC]\nNIH Molecular Libraries Probe Centers Network [MLPCN]\nAssay Submitter (PI): Shyam Biswal, Johns Hopkins University\n[1] Shibata T., et al., Genetic alteration of Keap1 confers constitutive Nrf2 activation and resistance to chemotherapy in gallbladder cancer. Gastroenterology, 2008.\n[2] Sjoblom T., et al., The consensus coding sequences of human breast and colorectal cancers. Science, 2006.\nFive uL of cell suspension was dispensed into 1536-well white TC-treated plate using the Kalypsys dispenser to achieve a density of 5000 cells/well in all columns except column 1. The plates were incubated at 37deg C at 5% CO2 for 2 hours before 23 nL of compounds were added with the Kalypsys pin tool equipped with a 1,536-pin array. The control compounds Budesonide and Staurosporine were added at a concentration of 2mM. Budesonide was also added as a 1:10 titration, starting at 200uM, to achieve the dose-response control signal. The plates were incubated for 18-24 hour at 37deg C, 5% CO2 followed by a 5ul addition of 5% FBS OPTI-MEM growing media in column 1 as negative control. One microliter of 5x CellTiter Fluor (Promega) was added to each well and the assay plates were incubated at 37deg C, 5% CO2 for 30 minutes. The fluorescence signal was read using the PerkinElmer ViewLux plate reader (Ex = 405 nm /Em = 525 nm) for a 3 second exposure. After the signal was taken, 3 uL of 3x BugLite was dispensed into all wells. The plates were then incubated at room temperature for 15 minutes. A second ViewLux read (40 sec exposure) was performed to detect the luminescence signal. Cytotoxicity was assessed through the first fluorescent read while biochemical activity against Nrf2 was measured in the luminescent read. The data was normalized to the positive and negative controls.", "values": [
      {"smiles": "c1ccc2c(c1)[I+]c1ccccc1-2", "Potency": "206 nM (active)"},
      {"smiles": "CC[C@H]1CN2CCc3cc(OC)c(OC)cc3[C@@H]2C[C@@H]1C[C@H]1NCCc2cc(OC)c(OC)cc21", "Potency": "146 nM (active)"},
      {"smiles": "CCC(C)(O)C(=O)OC1C(=O)OC2CC3C(C)=CC(=O)C(O)C3(C)C3C4(O)OCC23C1C(C)C4O", "note": "(stereo not given)", "Potency": "580 nM (active)"},
      {"smiles": "COC1C(O)C(C)OC(OC2CCC3(C=O)C(CCC4C3CCC3(C)C(C5=CC(=O)OC5)CCC43O)C2)C1O", "note": "(stereo not given)", "Potency": "11.6 nM (active)"},
      {"smiles": "C[C@]12CC[C@H](O)C[C@H]1CC[C@@H]1C2CC[C@]2(C)[C@@H](C3=CC(=O)OC3)[C@@H](O)C[C@]12O", "note": "(stereo not given in full)", "Potency": "1640 nM (active)"}
    ]}
  ]
}
